High-throughput results deposited in PubChem BioAssay by National Center for Advancing Translational Sciences (NCATS).
Lassa entry inh: inhibitors of Lassa virus binding or cell entry. Lassa virus pseudotype entry inhibition, cell reporter. Potency, µM (titrated, usually from 37.9 µM), for inactives: at the highest dose activity change, negative = inhibition, actives largely listed as inhibitors. actives 1.2% (n = 300,000). AID 540256; calls by dose curve; tested in HEK293 cells; note: potency is the fitted concentration of half-maximal effect; nearly all actives have a fitted effect of over 50% in size
HCMV inh: blocks human cytomegalovirus replication; actives 4.5% (n = 410,000); AID 1259415; activity change, negative = inhibition, % at 57.5 µM; HFF cells, HCMV-luciferase reporter, 72 h; hits give low values; in the data active = activity change below about -60%; inconclusive = no clear call, values can overlap the other calls; inactive = above about -39%
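Two compound doses tested in HFFs infected with HCMV-luciferase, MOI 1 PFU/cell, 72 h at 37C. Lysate luminescence read with OneGlo; data normalized against buffer-only and 10uM Salinomycin inhibitor controls.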
HCV inh: inhibitors of hepatitis C virus infection; Huh7.5.1 HCVcc-Cre infection, luciferase reporter, 44 h; Potency, µM (highest dose often 41.8 µM), for inactives: at the highest dose activity change, negative = inhibition, actives largely listed as inhibitors; actives 3.4% (n = 340,000); note: potency is the fitted concentration of half-maximal effect
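Luciferase read-out (15 sec integration) after a 15 min room-temperature substrate step quantifies HCVcc-Cre infection. Cells, 1,000 per well, had compound added 4 h post-plating, then virus at ~0.5 moi, and were cultured 44 h.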
Pf growth 96h: P. falciparum growth inhibition at 96 hours | Potency, µM (titrated, usually from 28.7 µM), for inactives: at the highest dose activity change, negative = inhibition, usual class: inhibitors | P. falciparum luciferase reporter growth, 96 h | actives 6.9% (n = 320,000); note: potency is the fitted concentration of half-maximal effect
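Infected RBCs, 2% Hct / 0.05% parasitemia final; luciferase-reporter P. falciparum; cpd 96 h, 37 C, 5% CO2; luciferase detection reagent; luminescence.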
Pf growth 48h: inhibits P. falciparum growth in the first generation, 48 h. P. falciparum luciferase growth in erythrocytes, 48 h. actives 5.9% (n = 310,000). Potency, µM (highest dose often 28.7 µM), inactives show at the highest dose activity change, negative = inhibition, most hits filed as inhibitors; note: potency is the fitted concentration of half-maximal effect
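Luciferase-expressing parasites in RBCs, 2% Hct / 0.1% parasitemia final; RPMI 1640 + 0.5% Albumax; 37 C, 5% CO2, one generation; luminescence read-out, lower signal = inhibition.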
Marburg entry inh: Marburg virus entry inhibition | Marburg virus pseudotyped entry inhibition, cell reporter | Potency, µM (doses to about 37.8 µM), inactives show top-dose activity change, negative = inhibition, most hits filed as inhibitors | actives 1.8% (n = 300,000) | AID 540276; calls by dose curve; tested in HEK293 cells; note: potency is the fitted concentration of half-maximal effect
Numbers without * were called inactive; [ ] = remark or other dose. Compounds with a hit are over-represented: about 14% of the library has one in this group of screens. Unless noted, calls come from the whole dose curve; as a rule, active = well fitted inhibition curve with a large enough effect; inconclusive = small, poorly fitted or top-dose-only effect, or another doubt; inactive = no such curve, though single readings can be large or run the other way. % is set by controls: 0 for no effect and ±100 for the full control effect.

Screening COc1ccc(Cn2c(=O)c3oc4ccccc4c3n(Cc3ccc(F)cc3)c2=O)cc1 returned Lassa entry inh 21%[46.1 µM] and HCMV inh -19.
COc1ccc(Br)cc1CC1C(=O)Nc2ccccc21 (stereo not drawn) was read as Lassa entry inh -2%[46.1 µM], HCMV inh -74* and Marburg entry inh inconclusive.
For CCC(=O)N=c1sc2cc(F)cc(F)c2n1C the results were HCMV inh -62* and HCV inh -20%.
Cc1cc(C)n(CCC(=O)N/N=C/c2c(O)ccc3ccccc23)n1 was read as HCMV inh -83*, HCV inh inconclusive, Pf growth 96h inconclusive and Pf growth 48h 6.6µM*.
C[n+]1cccc(C2C(C#N)=C(N)Oc3c2ccc2ccccc32)c1 (stereo not drawn) was read as Lassa entry inh inconclusive, HCMV inh -23, HCV inh 4%, Pf growth 96h inconclusive, Pf growth 48h 0.29µM* and Marburg entry inh inconclusive.
`O=C(Cc1ccccc1)N(Cc1cccnc1)c1nc2c(F)cc(F)cc2s1` gave Lassa entry inh 13µM* and HCMV inh 0.
For Cc1ccc(-n2ncc3c(SCc4cccc(C)c4)ncnc32)cc1 the results were Lassa entry inh 2%, HCMV inh -3, HCV inh -13%, Pf growth 96h inconclusive, Pf growth 48h -9% and Marburg entry inh inconclusive.
COc1ccc2cc(C3CC=C(COC(C)=O)CN3S(=O)(=O)c3ccccc3[N+](=O)[O-])n(C(=O)OC(C)(C)C)c2c1 (stereo not drawn) was read as HCMV inh -5.
For O=C(c1cccc(F)c1)N1CCC(c2nc3ccccc3s2)CC1 the results were HCMV inh -24, HCV inh inconclusive, Pf growth 96h 4.1µM* and Pf growth 48h -12%.
O=C(O)C(CCc1ccccc1)N1CCOCC1 (stereo not drawn) was read as HCMV inh -33.
For CCNS(=O)(=O)c1c(C)cc(N2CCCC2=O)cc1C the results were Lassa entry inh -7%, HCMV inh -9, HCV inh inconclusive, Pf growth 96h inconclusive, Pf growth 48h 0% and Marburg entry inh 1%.
For CC(=O)Nc1ccc(CN2CCCCCC2)cc1 the results were HCMV inh -6, HCV inh 10%, Pf growth 96h 0% and Pf growth 48h 13%.
`Cc1cc(N2CCN(Cc3ccccc3)CC2)n2nc(C)c(-c3ccccc3)c2n1` gave Lassa entry inh -6%, HCMV inh inconclusive, HCV inh inconclusive, Pf growth 96h inconclusive and Marburg entry inh -2%.
Screening C=CCNC(=O)CSc1nnc(-c2ccncc2)n1CCc1ccccc1 returned Lassa entry inh inconclusive, HCMV inh 1, HCV inh 21%, Pf growth 96h 12µM*, Pf growth 48h 1% and Marburg entry inh 2%.
`CN(CC(=O)Nc1ccccc1Br)C(=O)c1ccccc1Sc1ccccc1C#N` gave HCMV inh -27 and HCV inh inconclusive.
Screening CCc1ccc(NC2=CC(=O)C(=O)c3ccccc32)cc1 returned Lassa entry inh inconclusive, HCMV inh -14, HCV inh inconclusive, Pf growth 96h 0.074µM*, Pf growth 48h 0.083µM* and Marburg entry inh inconclusive.
For COc1ccccc1-c1c(C)nn2c(-c3ccccc3)cc(C)nc12 the results were Lassa entry inh inconclusive, HCMV inh -68*, HCV inh 5µM*, Pf growth 96h inconclusive, Pf growth 48h inconclusive and Marburg entry inh inconclusive.
